A short description of assay [1]: qHTS of pediatric cancer cell lines to identify multiple opportunities for drug repurposing: Primary screen for Saos-2 cells (AID 1347097). Also: nearly all actives have a fitted effect of over 40% in size. Also: potency is read from the fitted curve at half-maximal effect. The procedure, abridged:
(§1)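 Following a 5-hour attachment period, cells at 500-1,000/well received compounds and were cultured for 48 hours. CellTiter-Glo was added and luminescence read to estimate viable, metabolically active cells.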
For orientation: In qHTS, concentration-response curves come from the screen itself.

The nature of assay [2]: qHTS of pediatric cancer cell lines to identify multiple opportunities for drug repurposing: Primary screen for SK-N-SH cells (AID 1347098). Also: nearly all actives have a fitted effect of over 65% in size. Also: potency is read from the fitted curve at half-maximal effect. The procedure, abridged: (§2)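 Cells (500-1,000/well) rested 5 h, then received compounds for 48 h; metabolically active cells were measured by CellTiter-Glo luminescence. Final concentrations spanned up to 46 µM (MIPE, 11-point) or 0.59 nM-46 µM (NPC, 8-point) in primary screens, 11-point in follow-ups.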

The nature of assay [3]: qHTS of pediatric cancer cell lines to identify multiple opportunities for drug repurposing: Primary screen for NB1643 cells (AID 1347099). Also: nearly all actives have a fitted effect of over 50% in size. Also: potency is read from the fitted curve at half-maximal effect. The procedure, abridged: as §1
Assay [4] in a line: qHTS of pediatric cancer cell lines to identify multiple opportunities for drug repurposing: Primary screen for LAN-5 cells (AID 1347100). Also: potency is read from the fitted curve at half-maximal effect. In short, it runs like this: (§3)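 Cells (500-1,000/well) in growth media were settled 5 h at 37 degrees C, then given compounds for 48 h. Viability was read as CellTiter-Glo luminescence. Primary runs used MIPE at 11 points (0.78 nM-46 µM) and NPC at 8 points (0.59 nM-46 µM); follow-ups used 11 points.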

Assay [5] is described as follows: qHTS of pediatric cancer cell lines to identify multiple opportunities for drug repurposing: Primary screen for BT-12 cells (AID 1347101). Also: nearly all actives have a fitted effect of over 25% in size. Also: potency is read from the fitted curve at half-maximal effect. In short, it runs like this:
as §2

The nature of assay [6]: qHTS of pediatric cancer cell lines to identify multiple opportunities for drug repurposing: Primary screen for Rh18 cells (AID 1347102). Also: nearly all actives have a fitted effect of over 65% in size. Also: potency is read from the fitted curve at half-maximal effect. The procedure, abridged:
as §3

Assay [7] in a line: qHTS of pediatric cancer cell lines to identify multiple opportunities for drug repurposing: Primary screen for OHS-50 cells (AID 1347103). Also: nearly all actives have a fitted effect of over 40% in size. Also: potency is read from the fitted curve at half-maximal effect. The procedure, abridged:
as §2

Assay [8] in a line: qHTS of pediatric cancer cell lines to identify multiple opportunities for drug repurposing: Primary screen for RD cells (AID 1347104). Also: nearly all actives have a fitted effect of over 55% in size. Also: potency is read from the fitted curve at half-maximal effect. The procedure, abridged:
as §1

Assay [9] in a line: qHTS of pediatric cancer cell lines to identify multiple opportunities for drug repurposing: Primary screen for MG 63 (6-TG R) cells (AID 1347105). Also: nearly all actives have a fitted effect of over 50% in size. Also: potency is read from the fitted curve at half-maximal effect. The procedure, abridged: as §1
A short description of assay [10]: qHTS of pediatric cancer cell lines to identify multiple opportunities for drug repurposing: Primary screen for U-2 OS cells (AID 1347096). Also: nearly all actives have a fitted effect of over 50% in size. The procedure, abridged: as §3

Molecules are shown by their SMILES. Results filed as inconclusive are left out. Active and inactive are the calls of the source. Calls follow the shape of the dose curve; as a rule, active = well fitted curve in the direction sought with a large enough effect; inconclusive = small, poorly fitted or top-dose-only effect, or another doubt; inactive = no such curve, though single readings can be large; an effect the other way counts as inactive or inconclusive.

Take `CN1CCC(CNc2ccc3ncc(-c4cccc(OC(F)(F)F)c4)n3n2)CC1`: the Potency in [1] was 18.7 µM (active); in assay [2], 7.64 µM (active); in [3], 18.7 µM (active); in [4], 14.8 µM (active); in assay [5], 27.3 µM (active); in assay [6], 18.7 µM (active). The Potency in [7] was 4.85 µM (active); in assay [8], 18.7 µM (active); in assay [9], 23.5 µM (active).
For the molecule `CC[C@H](CO)Nc1nc(NCc2ccccc2)c2ncn(C(C)C)c2n1`, the Potency entry in assay [10], in assay [3], in [6] and in assay [9] was “inactive” in each case. In assay [4], the Potency is 20.9 µM (active).
Take `COC(=O)c1ccc2c(C(=Nc3ccc(N(C)C(=O)CN4CCN(C)CC4)cc3)c3ccccc3)c(O)[nH]c2c1`: the Potency in assay [1] was 9.35 µM (active); in [2] it was 6.07 µM (active); in assay [3], 2.35 µM (active); in assay [4] it was 2.35 µM (active); in [7], 5.44 µM (active).
On to `CC(C)(O)c1cc2nc(-c3cnc(N)nc3)nc(N3CCOCC3)c2s1`, for which the Potency in [1] is 0.235 µM (active); in [2], 8.57 µM (active); in assay [3], 0.187 µM (active); in [4], 0.372 µM (active); in assay [6] it was 0.372 µM (active); in assay [7], 0.0306 µM (active). For the same molecule, the Potency in assay [8] is 0.209 µM (active); in [9] it was 0.0469 µM (active).
As to `CC(C)c1cc(-c2n[nH]c(=O)n2-c2ccc3c(ccn3C)c2)c(O)cc1O`, the Potency is 0.118 µM (active) in assay [1]; 0.242 µM (active) in [2]; 0.0662 µM (active) in assay [3]; 0.0662 µM (active) in [4]; 0.0833 µM (active) in assay [6]; 0.153 µM (active) in assay [7]. Further, the Potency in assay [8] is 0.059 µM (active).
Take `Fc1cc(-c2cccc3ncc(-c4cnn(C5CCNCC5)c4)nc23)cc(F)c1CN1CCOCC1`: the Potency is 29.6 µM (active) in assay [1]; 24.1 µM (active) in assay [2]; 18.7 µM (active) in assay [3]; 26.4 µM (active) in assay [4]; 27.3 µM (active) in assay [5]; 20.9 µM (active) in [6]. Also, the Potency in assay [7] is 19.3 µM (active); in [8] it was 18.7 µM (active).
Consider `COC(=O)Nc1ccc(-c2nc(N3CCOCC3)c3cnn(C4CCN(Cc5cccnc5)CC4)c3n2)cc1`, for which the Potency in [1] was 0.833 µM (active); in [2], 21.5 µM (active); in [4], 14.8 µM (active); in [5], 1.09 µM (active); in [6] it was 0.935 µM (active); in assay [8] it was 1.32 µM (active). For the same molecule, the Potency in assay [9] was 0.235 µM (active). Besides, in [3], the Potency result is “inactive”.
Regarding `O=C(c1cncc(Br)c1)N1CCC(N2CCCC2)CC1`, the Potency result in assay [1], in assay [2], in assay [3], in assay [5], in assay [6] and in assay [7] was “inactive” throughout. The Potency result in assay [8] was “inactive”.
As for `CCn1nnc2c(N3CCOCC3)nc(-c3ccc(NC(=O)Nc4ccc(C(=O)N5CCN(C)CC5)cc4)cc3)nc21`, the Potency in assay [1] is 0.148 µM (active); in assay [2] it was 8.57 µM (active); in [3], 0.0743 µM (active); in [4] it was 0.0833 µM (active); in assay [6], 0.0418 µM (active); in [7], 0.0273 µM (active). The Potency in assay [8] was 0.0264 µM (active).
As for `CNC(=O)c1cc(Oc2ccc(NC(=O)Nc3cc(C(C)(C)C)nn3-c3ccc4ncccc4c3)c(F)c2)ccn1`, the Potency is 16.6 µM (active) in assay [1]; 19.2 µM (active) in assay [2]; 4.69 µM (active) in assay [3]; 24.3 µM (active) in assay [5]; 20.9 µM (active) in [6]; 27.3 µM (active) in assay [7]. For the same molecule, in assay [8], the Potency was 10.5 µM (active).
`O=C(O)c1ccc2cc(-c3ccc(O)c(C45CC6CC(CC(C6)C4)C5)c3)ccc2c1`: the Potency in assay [1] was 0.296 µM (active); in assay [2] it was 24.1 µM (active); in assay [3], 0.372 µM (active); in assay [4] it was 0.59 µM (active); in assay [7] it was 0.243 µM (active); in assay [8] it was 5.26 µM (active). For the same molecule, in assay [9], the Potency was 0.296 µM (active).
On to `Cc1c(Cn2c(C)nc3c(C(=O)O)cc(N4CCOCC4)cc32)cccc1C(F)(F)F`, for which the Potency entry in assay [10], in assay [4], in assay [5] and in assay [6] was “inactive” each time. Also, the figures for the Potency in [8] and in assay [9] were 1.66 µM (active) and 2.96 µM (active), respectively.
Turning to `C[C@]12CC[C@H](O)CC1=CCC1C2CC[C@]2(C)C(n3cnc4ccccc43)=CCC12` (stereo partly drawn), the Potency result in [10], in assay [5], in assay [6], in assay [8] and in [9] was “inactive” in each case.
For `COc1cccc(-c2ccc(NC(=O)C3=C(C(=O)O)CCC3)c(F)c2)c1`, the Potency in assay [1] is 13.2 µM (active); in assay [2] it was 24.1 µM (active); in assay [3] it was 5.26 µM (active); in assay [5], 19.3 µM (active). Also, the Potency entry in assay [6] was “inactive”.
Consider `Cc1ccc(NC(=O)C2(c3ccc4c(c3)OC(F)(F)O4)CC2)nc1-c1cccc(C(=O)O)c1`, for which the Potency is 0.148 µM (active) in assay [1]; 0.136 µM (active) in assay [2]; 0.0332 µM (active) in assay [3]; 0.0833 µM (active) in assay [4]; 0.122 µM (active) in [5]; 0.833 µM (active) in [6]. For the same molecule, the Potency is 0.0544 µM (active) in assay [7], 0.0743 µM (active) in assay [8] and 0.148 µM (active) in [9].
With `COc1cc2c(NC3CCN(C(C)C)CC3)nc(C3CCCCC3)nc2cc1OCCCN1CCCC1`, the Potency in assay [1] is 18.7 µM (active); in assay [2] it was 10.8 µM (active); in assay [3] it was 20.9 µM (active); in assay [4], 20.9 µM (active); in assay [5], 27.3 µM (active); in [6] it was 23.5 µM (active). In addition, the Potency in assay [7] was 19.3 µM (active); in assay [8], 11.8 µM (active); in [9], 23.5 µM (active).
Regarding `CC(C)c1nn(-c2c(Cl)cccc2Cl)c2nc(Cc3ccc(OCCO)cc3)[nH]c(=O)c12`, the Potency result in assay [10] was “inactive”. For the same molecule, the results for the Potency in [5], in assay [7] and in assay [8] were 0.0544 µM (active), 0.0544 µM (active) and 0.132 µM (active), respectively.
As for `NC1(Cc2ccc(Cl)cc2)CCN(c2ncnc3[nH]ccc23)CC1`, the Potency was 5.26 µM (active) in assay [1]; 27.1 µM (active) in assay [2]; 20.9 µM (active) in assay [3]; 18.7 µM (active) in assay [4]; 6.11 µM (active) in assay [7]; 11.8 µM (active) in assay [8]. Besides, the Potency in assay [9] is 14.8 µM (active).

These data come from PubChem BioAssay (NCATS).
